# About 2,000 (36%) of roughly 5,500 compounds were called active. Not shown: some 18% with an inconclusive outcome. The list shows a part of the results. Unmarked numbers belong to inactive results. Cut-off read from the data, not from the text of the source: active = normalized growth mostly below about 0.91 (no sharp cut-off); inconclusive = no clear call, values can overlap the other calls; inactive = mostly above about 0.92.
# Test: chemical genetic growth profiling, strain panel (AID 1159580);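 note: tested at 20 µM; growth read once vehicle control cultures reached saturation at 30 °C; 1 = growth at the plate median or of vehicle wells; lower values mean less growth of the strain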
# Details: growth OD
# [1] = S. cerevisiae deletion strains, locus YAL013W, strain DEP1, active compounds read low
# [2] = S. cerevisiae deletion strains, locus YBR229C, strain ROT2, active compounds read low
# [3] = S. cerevisiae deletion strains, locus YDL101C, strain DUN1, active compounds read low
# [4] = S. cerevisiae deletion strains, locus YDR150W, strain NUM1, active compounds read low
# [5] = S. cerevisiae deletion strains, locus YEL061C, strain CIN8, active compounds read low
# [6] = S. cerevisiae deletion strains, locus YGR078C, strain PAC10, active compounds read low
# [7] = S. cerevisiae deletion strains, locus YHR030C, strain SLT2, active compounds read low
# [8] = S. cerevisiae deletion strains, locus YHR087W, strain rtc3, active compounds read low
# [9] = S. cerevisiae deletion strains, locus YJL187C, strain SWE1, active compounds read low
# [10] = S. cerevisiae deletion strains, locus YJR043C, strain POL32, active compounds read low
# [11] = S. cerevisiae deletion strains, locus YJR075W, strain HOC1, active compounds read low
# [12] = S. cerevisiae deletion strains, locus YKL190W, strain CNB1, active compounds read low
# [13] = S. cerevisiae deletion strains, locus YLR039C, strain RIC1, active compounds read low
# [14] = S. cerevisiae deletion strains, locus YLR058C, strain SHM2 (second series), active compounds read low
# [15] = S. cerevisiae deletion strains, locus YLR085C, strain ARP6, active compounds read low
# [16] = S. cerevisiae deletion strains, locus YLR262C, strain YPT6, active compounds read low
# [17] = S. cerevisiae deletion strains, locus YML094W, strain GIM5, active compounds read low
# [18] = S. cerevisiae deletion strains, locus YMR219W, strain ESC1, active compounds read low
# [19] = S. cerevisiae deletion strains, locus YMR263W, strain SAP30, active compounds read low
# [20] = S. cerevisiae deletion strains, locus YMR307W, strain GAS1, active compounds read low
# [21] = S. cerevisiae deletion strains, locus YNL153C, strain GIM3, active compounds read low
# [22] = S. cerevisiae deletion strains, locus YNL298W, strain CLA4 (second series), active compounds read low
# [23] = S. cerevisiae deletion strains, locus YNL322C, strain KRE1, active compounds read low
# [24] = S. cerevisiae deletion strains, locus YNR030W, strain Alg12, active compounds read low
# [25] = S. cerevisiae deletion strains, locus YOL006C, strain TOP1, active compounds read low
# [26] = S. cerevisiae deletion strains, locus YPL055C, strain LGE1, active compounds read low
# [27] = S. cerevisiae deletion strains, locus YPL241C, strain CIN2, active compounds read low
# [28] = S. cerevisiae deletion strains, locus YPR135W, strain CTF4, active compounds read low
structure (smiles),measurement,setting,value
CN1C/C(=C\c2ccccc2Cl)C(=O)/C(=C/c2ccccc2Cl)C1,normalized growth,[1],0.953
same,normalized growth,[2],0.911 (active)
same,normalized growth,[3],0.825 (active)
same,normalized growth,[4],0.942
same,normalized growth,[5],0.699 (active)
same,normalized growth,[6],0.873 (active)
same,normalized growth,[7],0.27 (active)
same,normalized growth,[8],0.888 (active)
same,normalized growth,[9],0.942
same,normalized growth,[10],0.971
same,normalized growth,[11],0.831 (active)
same,normalized growth,[12],0.789 (active)
same,normalized growth,[13],0.447 (active)
same,normalized growth,[14],0.958
same,normalized growth,[15],0.462 (active)
same,normalized growth,[16],0.655 (active)
same,normalized growth,[17],0.691 (active)
same,normalized growth,[18],0.909 (active)
same,normalized growth,[19],0.937
same,normalized growth,[20],0.419 (active)
same,normalized growth,[21],0.958
same,normalized growth,[22],0.523 (active)
same,normalized growth,[23],0.957
same,normalized growth,[24],0.756 (active)
same,normalized growth,[25],0.562 (active)
same,normalized growth,[26],0.92
same,normalized growth,[27],0.676 (active)
same,normalized growth,[28],0.422 (active)
CN(C)/C=C1\C(=O)c2ccccc2N(C)S1(=O)=O,normalized growth,[1],1
same,normalized growth,[2],0.994
same,normalized growth,"S. cerevisiae deletion strains, locus YCL061C, strain MRC1, active compounds read low",0.999
same,normalized growth,[3],0.999
same,normalized growth,"S. cerevisiae deletion strains, locus YDL134C, strain PPH21, active compounds read low",0.987
same,normalized growth,[4],1.02
same,normalized growth,[5],1.01
same,normalized growth,[6],0.982
same,normalized growth,[7],0.907
same,normalized growth,[8],0.954
same,normalized growth,[10],0.989
same,normalized growth,[11],0.949
same,normalized growth,[12],1.01
same,normalized growth,[13],0.84
same,normalized growth,[14],0.983
same,normalized growth,[15],1.06
same,normalized growth,[16],0.906
same,normalized growth,[17],1.02
same,normalized growth,[18],1
same,normalized growth,[19],1
same,normalized growth,[20],0.859
same,normalized growth,[21],0.997
same,normalized growth,[22],0.97
same,normalized growth,[23],0.999
same,normalized growth,[24],0.98
same,normalized growth,[25],0.946
same,normalized growth,[26],1.13
same,normalized growth,[27],1.01
same,normalized growth,[28],0.761
same,normalized growth,"S. cerevisiae strains, strain wild type, active compounds read low",0.991
O=C(C=C(O)c1ccc(Br)cc1)C(=O)Nc1ccccc1,normalized growth,"S. cerevisiae deletion strains, locus YAR019C, strain CDC15, active compounds read low",0.489 (active)
same,normalized growth,"S. cerevisiae deletion strains, locus YBL105C, strain PKC1, active compounds read low",0.637 (active)
same,normalized growth,"S. cerevisiae deletion strains, locus YBR135W, strain CKS1, active compounds read low",0.686 (active)
same,normalized growth,"S. cerevisiae deletion strains, locus YBR136W, strain MEC1, active compounds read low",0.851 (active)
same,normalized growth,"S. cerevisiae deletion strains, locus YBR160W, strain CDC28, active compounds read low",0.893 (active)
same,normalized growth,"S. cerevisiae deletion strains, locus YDL017W, strain CDC7, active compounds read low",0.683 (active)
same,normalized growth,"S. cerevisiae deletion strains, locus YDL028C, strain MPS1, active compounds read low",0.834 (active)
same,normalized growth,[3],0.379 (active)
same,normalized growth,"S. cerevisiae deletion strains, locus YDL108W, strain KIN28, active compounds read low",0.874 (active)
same,normalized growth,"S. cerevisiae deletion strains, locus YDL132W, strain cdc53, active compounds read low",0.76 (active)
same,normalized growth,"S. cerevisiae deletion strains, locus YDL214C, strain PRR2, active compounds read low",0.145 (active)
same,normalized growth,"S. cerevisiae deletion strains, locus YDR052C, strain DBF4, active compounds read low",0.849 (active)
same,normalized growth,"S. cerevisiae deletion strains, locus YDR054C, strain cdc34, active compounds read low",0.581 (active)
same,normalized growth,"S. cerevisiae deletion strains, locus YDR226W, strain ADK1, active compounds read low",0.869 (active)
same,normalized growth,"S. cerevisiae deletion strains, locus YDR477W, strain SNF1, active compounds read low",0.105 (active)
same,normalized growth,"S. cerevisiae deletion strains, locus YER123W, strain YCK3, active compounds read low",0.124 (active)
same,normalized growth,"S. cerevisiae deletion strains, locus YER133W, strain GLC7, active compounds read low",0.229 (active)
same,normalized growth,"S. cerevisiae deletion strains, locus YFL009W, strain cdc4, active compounds read low",0.7 (active)
same,normalized growth,"S. cerevisiae deletion strains, locus YFL029C, strain CAK1, active compounds read low",0.439 (active)
same,normalized growth,"S. cerevisiae deletion strains, locus YFR003C, strain YPI1, active compounds read low",0.718 (active)
same,normalized growth,"S. cerevisiae deletion strains, locus YFR019W, strain FAB1, active compounds read low",0.128 (active)
same,normalized growth,"S. cerevisiae deletion strains, locus YFR028C, strain CDC14, active compounds read low",0.448 (active)
same,normalized growth,"S. cerevisiae deletion strains, locus YGR040W, strain KSS1, active compounds read low",0.109 (active)
same,normalized growth,"S. cerevisiae deletion strains, locus YGR052W, strain FMP48, active compounds read low",0.132 (active)
same,normalized growth,"S. cerevisiae deletion strains, locus YGR092W, strain DBF2, active compounds read low",0.104 (active)
same,normalized growth,[7],0.148 (active)
same,normalized growth,"S. cerevisiae deletion strains, locus YHR079C, strain IRE1, active compounds read low",0.159 (active)
same,normalized growth,"S. cerevisiae deletion strains, locus YHR082C, strain KSP1, active compounds read low",0.136 (active)
same,normalized growth,"S. cerevisiae deletion strains, locus YHR205W, strain SCH9, active compounds read low",0.0311 (active)
same,normalized growth,"S. cerevisiae deletion strains, locus YIL147C, strain SLN1, active compounds read low",0.848 (active)
same,normalized growth,"S. cerevisiae deletion strains, locus YJL095W, strain BCK1, active compounds read low",0.136 (active)
same,normalized growth,"S. cerevisiae deletion strains, locus YJL128C, strain PBS2, active compounds read low",0.483 (active)
same,normalized growth,"S. cerevisiae deletion strains, locus YJL157C, strain FAR1, active compounds read low",0.113 (active)
same,normalized growth,"S. cerevisiae deletion strains, locus YJR016C, strain ILV3, active compounds read low",0.156 (active)
same,normalized growth,"S. cerevisiae deletion strains, locus YJR066W, strain TOR1 (second series), active compounds read low",0.115 (active)
same,normalized growth,"S. cerevisiae deletion strains, locus YJR066W, strain TOR1, active compounds read low",0.122 (active)
same,normalized growth,"S. cerevisiae deletion strains, locus YKL048C, strain ELM1, active compounds read low",0.136 (active)
same,normalized growth,"S. cerevisiae deletion strains, locus YKL067W, strain YNK1, active compounds read low",0.127 (active)
same,normalized growth,"S. cerevisiae deletion strains, locus YKL101W, strain HSL1, active compounds read low",0.103 (active)
same,normalized growth,"S. cerevisiae deletion strains, locus YKL193C, strain SDS22, active compounds read low",0.761 (active)
same,normalized growth,"S. cerevisiae deletion strains, locus YKL203C, strain TOR2, active compounds read low",0.142 (active)
same,normalized growth,"S. cerevisiae deletion strains, locus YLR113W, strain HOG1, active compounds read low",0.145 (active)
same,normalized growth,"S. cerevisiae deletion strains, locus YLR133W, strain CKI1, active compounds read low",0.127 (active)
same,normalized growth,"S. cerevisiae deletion strains, locus YLR403W, strain SFP1, active compounds read low",0.00467 (active)
same,normalized growth,"S. cerevisiae deletion strains, locus YML070W, strain DAK1, active compounds read low",0.129 (active)
same,normalized growth,"S. cerevisiae deletion strains, locus YMR001C, strain CDC5, active compounds read low",0.449 (active)
same,normalized growth,"S. cerevisiae deletion strains, locus YMR205C, strain PFK2 (second series), active compounds read low",0.118 (active)
same,normalized growth,"S. cerevisiae deletion strains, locus YMR277W, strain FCP1, active compounds read low",0.728 (active)
same,normalized growth,"S. cerevisiae deletion strains, locus YNL006W, strain LST8, active compounds read low",0.158 (active)
same,normalized growth,"S. cerevisiae deletion strains, locus YNL020C, strain ARK1, active compounds read low",0.109 (active)
same,normalized growth,"S. cerevisiae deletion strains, locus YNL161W, strain CBK1, active compounds read low",0.77 (active)
same,normalized growth,"S. cerevisiae deletion strains, locus YNL183C, strain NPR1, active compounds read low",0.131 (active)
same,normalized growth,"S. cerevisiae deletion strains, locus YNL207W, strain RIO2, active compounds read low",0.824 (active)
same,normalized growth,"S. cerevisiae deletion strains, locus YNL222W, strain SSU72, active compounds read low",0.786 (active)
same,normalized growth,"S. cerevisiae deletion strains, locus YNL307C, strain MCK1 (second series), active compounds read low",0.114 (active)
same,normalized growth,"S. cerevisiae deletion strains, locus YOL078W, strain AVO1, active compounds read low",0.76 (active)
same,normalized growth,"S. cerevisiae deletion strains, locus YOL136C, strain PFK27, active compounds read low",0.109 (active)
same,normalized growth,"S. cerevisiae deletion strains, locus YOR061W, strain CKA2, active compounds read low",0.0904 (active)
same,normalized growth,"S. cerevisiae deletion strains, locus YOR119C, strain RIO1, active compounds read low",0.134 (active)
same,normalized growth,"S. cerevisiae deletion strains, locus YOR231W, strain MKK1, active compounds read low",0.14 (active)
same,normalized growth,"S. cerevisiae deletion strains, locus YOR329C, strain SCD5, active compounds read low",0.79 (active)
same,normalized growth,"S. cerevisiae deletion strains, locus YPL031C, strain PHO85, active compounds read low",0.105 (active)
same,normalized growth,"S. cerevisiae deletion strains, locus YPL153C, strain RAD53, active compounds read low",0.103 (active)
same,normalized growth,"S. cerevisiae deletion strains, locus YPL204W, strain HRR25, active compounds read low",0.114 (active)
same,normalized growth,"S. cerevisiae deletion strains, locus YPL209C, strain IPL1, active compounds read low",0.646 (active)
same,normalized growth,"S. cerevisiae deletion strains, locus YPL256C, strain CLN2, active compounds read low",0.17 (active)
same,normalized growth,"S. cerevisiae deletion strains, locus YPR025C, strain CCL1, active compounds read low",0.871 (active)
same,normalized growth,"S. cerevisiae deletion strains, locus YPR106W, strain ISR1, active compounds read low",0.513 (active)
same,normalized growth,"S. cerevisiae deletion strains, locus YPR111W, strain DBF20, active compounds read low",0.724 (active)
same,normalized growth,"S. cerevisiae deletion strains, strain NNK1, active compounds read low",0.106 (active)
same,normalized growth,"S. cerevisiae deletion strains, strain TSCII, active compounds read low",0.39 (active)
O=C(Nc1ccccc1C(=O)Nc1ccc(Br)cc1)c1ccccc1,normalized growth,[1],1.01
same,normalized growth,[2],1.02
same,normalized growth,[3],1.05
same,normalized growth,[4],1
same,normalized growth,[5],0.998
same,normalized growth,[6],1.02
same,normalized growth,"S. cerevisiae deletion strains, locus YGR229C, strain SMI1, active compounds read low",1.03
same,normalized growth,[7],1.03
same,normalized growth,[8],1.03
same,normalized growth,[9],1.01
same,normalized growth,[10],1.03
same,normalized growth,[11],0.997
same,normalized growth,[12],1.03
same,normalized growth,[13],1.02
same,normalized growth,[14],1.02
same,normalized growth,[15],1
same,normalized growth,[16],1.03
same,normalized growth,[17],1.01
same,normalized growth,[18],1.01
same,normalized growth,[19],1.03
same,normalized growth,[21],1.03
same,normalized growth,[22],1.06
same,normalized growth,[23],1.02
same,normalized growth,[24],1.02
same,normalized growth,[26],1.08
same,normalized growth,[27],1.01
same,normalized growth,[28],1.17
